Screening data (PubChem)
TDP1 cell noCPT – qHTS for Inhibitors of human tyrosyl-DNA phosphodiesterase 1 (TDP1): qHTS in cells in absence of CPT. DT40 Tdp1-/- hTDP1 cells, no CPT, ATP luminescence, 48 h. Potency, µM (series often up to 46.2 µM), actives largely listed as inhibitors. AID 686978, 2013. hit rate 15% among 420,000; further: nearly all actives have a fitted effect of over 55% in size
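Growth of hTDP1-complemented DT40 Tdp1-knockout cells is measured by ATP luminescence after at least 48 hr compound exposure at 37 °C, with DMSO substituting for the 20 nM CPT used in the parallel screen.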
Gal4-VP16 FLuc – Gal4-VP16 reporter inhibition counter-screen; Drosophila S2 Gal4-VP16 UAS-luciferase, luminescence, 20 h; Potency, µM (titrated, usually from 53.6 µM), hits mostly inhibitors; hit rate 3.5% among 310,000;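 further: Gal4-VP16 expression switched on by copper sulfate through the metallothionein promoter; nearly all actives have a fitted effect of over 50% in size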
RORg inh – inhibitors of mouse ROR gamma transcriptional activity. P51450. Drosophila S2 Gal4-RORgamma UAS-luciferase reporter, 20 h. Potency, µM (titrated, usually from 53.6 µM), actives largely listed as inhibitors. hit rate 5.4% among 310,000. AID 2551; further: nearly all actives have a fitted effect of over 60% in size
Target sequence (P51450 whole entry, looked up, the tested form may be a part): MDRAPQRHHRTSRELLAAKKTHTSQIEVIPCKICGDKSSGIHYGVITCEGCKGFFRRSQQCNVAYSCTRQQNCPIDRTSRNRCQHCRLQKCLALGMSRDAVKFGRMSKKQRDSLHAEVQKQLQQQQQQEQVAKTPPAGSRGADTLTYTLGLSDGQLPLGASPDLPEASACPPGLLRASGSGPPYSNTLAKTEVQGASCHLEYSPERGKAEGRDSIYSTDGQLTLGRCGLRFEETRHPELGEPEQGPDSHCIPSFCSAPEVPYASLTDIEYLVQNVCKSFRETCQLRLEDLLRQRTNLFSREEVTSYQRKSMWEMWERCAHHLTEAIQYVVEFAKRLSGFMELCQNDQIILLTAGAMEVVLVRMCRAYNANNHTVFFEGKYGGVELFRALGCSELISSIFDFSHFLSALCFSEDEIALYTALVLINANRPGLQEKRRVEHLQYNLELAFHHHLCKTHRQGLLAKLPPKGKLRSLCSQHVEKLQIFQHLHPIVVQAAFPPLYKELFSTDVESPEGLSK
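Using a luciferase readout, inhibitors were identified by reduced reporter activity in Drosophila cells coexpressing a copper-inducible Gal4–ROR gamma fusion and UAS-driven Photinus luciferase, incubated 20 hr after 700 uM copper sulfate.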
IL1B secr inh – blocks inflammasome-driven IL-1 beta release; THP-1 LPS/ATP IL-1B secretion, AlphaLISA, 16 h; stronger effect = lower value; activity change, % at 57.5 µM; hit rate 4.7% among 360,000; in the data active means activity change below about -50%; inconclusive means mostly about -30% to -49%
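THP-1 cells pretreated 1 hr with compounds (up to 57.5 uM final), then stimulated with LPS (250 ng/mL final) plus ATP (1.25 mM final); secreted IL-1B measured by AlphaLISA after 16 hr, decreased signal indicating inhibition.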
ELG1 DNA repair – inhibitors of ELG1-dependent DNA repair in HEK293T cells | HEK293T ELG1-luciferase reporter, luminescence, 16 h; DNA damage induced by 5-fluorouridine | Potency, µM (top dose mostly 46.1 µM), most hits filed as inhibitors | hit rate 2.3% among 330,000 | AID 504467; further: nearly all actives have a fitted effect of over 55% in size
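Overnight (16 hr) co-exposure of 2,000 cells/well to 5-fluorouridine and compound at 37 °C preceded detection. Luciferase was quantified via ONE-Glo luminescence; loss of signal denotes inhibition.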
DT40 TDP1 CPT – DT40-hTDP1 cell growth loss with CPT | chicken DT40 Tdp1-/-;hTDP1 cells + 20 nM CPT, ATP luminescence, 48 h | AID 686979 | Potency, µM (highest dose often 46.2 µM), most hits filed as inhibitors | hit rate 12% among 420,000; further: nearly all actives have a fitted effect of over 55% in size
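Cell growth measured by CellTiter-Glo luminescence after a minimum 48 h, 37 C compound exposure with 20 nM CPT in Tdp1-knockout DT40 cells stably expressing hTDP1, seeded 400/well; qHTS titration format.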
Of the large screens only hits and unclear results are named; the others gave an inactive call. Rows were chosen to be rich in hits. Some 21% of all compounds tested hit in one or more screens of this group. Unless noted, the call rests on the fitted dose curve; in most records, active means well fitted curve in the direction sought with a large enough effect; inconclusive means small, poorly fitted or top-dose-only effect, or another doubt; inactive means no such curve, though single readings can be large; an effect the other way counts as inactive or inconclusive.

CCC(=NCc1cc(OC)cc(OC)c1)c1c(O)n(C)c(=O)n(C)c1=O	TDP1 cell noCPT 8.9µM, Gal4-VP16 FLuc inconclusive, ELG1 DNA repair 21µM, DT40 TDP1 CPT 10µM
COc1ccc(N2C(=O)NC(=O)/C(=C\c3ccc([N+](=O)[O-])s3)C2=O)cc1	TDP1 cell noCPT inconclusive, RORg inh inconclusive, IL1B secr inh inconclusive, DT40 TDP1 CPT 13µM
O=C1NC(=O)N(c2ccccc2)C(=O)/C1=C/c1ccc(Sc2ccccc2)o1	TDP1 cell noCPT inconclusive, IL1B secr inh -101, DT40 TDP1 CPT inconclusive
CCCOc1ccc(C(=O)NC(=S)N2C[C@H]3C[C@H](C2)c2cccc(=O)n2C3)cc1	Gal4-VP16 FLuc inconclusive, RORg inh 8.9µM, ELG1 DNA repair inconclusive
COC(=O)CCC(=O)Nc1sc(Cc2ccccc2)c(C)c1C(N)=O	TDP1 cell noCPT 23µM, DT40 TDP1 CPT 12µM
COc1ccc(C(=O)NC(=S)N2C[C@H]3C[C@H](C2)c2cccc(=O)n2C3)cc1OC	none
Cc1ccc(-c2nc3ccccc3c(=O)n2-n2cccc2)cc1	TDP1 cell noCPT 11.6µM, DT40 TDP1 CPT 16.4µM
OC(CNCCc1c[nH]c2ccccc12)c1ccccc1 (stereo unspecified)	IL1B secr inh -57
COc1ccc(-n2c(-c3ccc(C)cc3)nc3ccccc3c2=O)cc1	TDP1 cell noCPT 14.6µM, ELG1 DNA repair inconclusive, DT40 TDP1 CPT 14.6µM
O=C1NC(=S)NC(=O)C1Cc1ccccc1	none (no result: Gal4-VP16 FLuc, RORg inh, ELG1 DNA repair)
C[C@]12CCC3C(C(=O)C[C@H]4C[C@@H](O)CC[C@]34C)C1CCC2=O (stereo partly specified)	none (no result: Gal4-VP16 FLuc, RORg inh)
CC1=C[C@@H]2c3cccc4[nH]cc(c34)C[C@H]2N(C)C1	TDP1 cell noCPT inconclusive, DT40 TDP1 CPT inconclusive
O=c1c2ccccc2nc(-c2ccc(-c3ccccc3)cc2)n1-c1ccncc1	TDP1 cell noCPT 20.6µM, ELG1 DNA repair inconclusive, DT40 TDP1 CPT inconclusive
c1coc(CNCCc2c[nH]c3ccccc23)c1	none
CC[C@@]1(c2ccc(N)cc2)CCC(=O)NC1=O	none (no result: TDP1 cell noCPT, IL1B secr inh, ELG1 DNA repair, DT40 TDP1 CPT)
CCCC[N+]1(C)[C@@H]2CC(OC(=O)[C@H](CO)c3ccccc3)C[C@H]1[C@@H]1O[C@@H]12 (stereo partly specified)	none (no result: ELG1 DNA repair)
NCC(N)C(=O)c1ccccc1 (stereo unspecified)	none (no result: IL1B secr inh, ELG1 DNA repair)
Fc1ccccc1CNCCc1c[nH]c2ccccc12	TDP1 cell noCPT inconclusive, DT40 TDP1 CPT 16µM
CNC[C@H](O)c1ccc(O)cc1	none (no result: TDP1 cell noCPT, IL1B secr inh, ELG1 DNA repair, DT40 TDP1 CPT)
Cc1ccc(-c2nc3ccccc3c(=O)n2-c2ccncc2)cc1	TDP1 cell noCPT inconclusive
CC1CCN(C(=O)Cn2c3ccccc3c3nc4n(c(=O)c32)CCCS4)CC1	TDP1 cell noCPT inconclusive, DT40 TDP1 CPT 23µM
COc1ccc(NC(=S)N2Cc3ccccc3-n3nncc3C2)c(OC)c1	TDP1 cell noCPT 11.6µM, DT40 TDP1 CPT inconclusive (no result: Gal4-VP16 FLuc, RORg inh, ELG1 DNA repair)
COc1ccc(-n2nnnc2C(CCc2ccccc2)N2CCC(n3c(=O)[nH]c4ccccc43)CC2)cc1 (stereo unspecified)	TDP1 cell noCPT 23µM, DT40 TDP1 CPT inconclusive (no result: Gal4-VP16 FLuc, RORg inh, IL1B secr inh, ELG1 DNA repair)
O=C1NC(=O)N(Cc2ccccc2)C(=O)C1Cc1ccccc1 (stereo unspecified)	TDP1 cell noCPT 8.2µM (no result: Gal4-VP16 FLuc, RORg inh, ELG1 DNA repair)
COc1ccc(S(=O)(=O)N2Cc3ccccc3-n3nncc3C2)cc1	TDP1 cell noCPT 14.6µM, DT40 TDP1 CPT 16.4µM (no result: Gal4-VP16 FLuc, RORg inh, ELG1 DNA repair)
